The values that follow come from PubChem BioAssay.

The structures appear in SMILES notation. A number with no mark means an inactive call. The list shows a part of the results. Activity calls are given as the source filed them.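 The calls were made as follows, unless noted: active = mean inhibition above a cutoff equal to the average over all tested compounds plus one standard deviation (cut at about 70% in these data); inactive = the rest.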

The target of test [1] is Photoreceptor-specific nuclear receptor (Homo sapiens) (UniProt Q9Y5X4). The test can be described thus: retest of NR2E3-NCOR disrupting agonists – cell-based, luminescence, CHO-S two-hybrid, confirmation (AID 624378;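 active = average inhibition above a cutoff equal to the mean inhibition of all tested compounds plus one SD, cut at about 70% in these data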;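 also: 0% = DMSO in NR2E3 cells and 100% = DMSO in cells lacking NR2E3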). The conditions noted are these: CHO-S mammalian two-hybrid NR2E3-NCOR, luciferase luminescence; at 3.98 µM; stronger effect = higher value.
A short description of test [2]: nonselective effects on VP16 transactivation – cell-based, luminescence, CHO-S, high throughput, counter-screen for NR2E3 agonist project, confirmation (AID 624379).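 Also: 0% = DMSO with VP16-transfected cells and 100% = DMSO with cells lacking VP16; higher means less reporter light so more repression of VP16 activity.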 The conditions noted are these: CHO-S GAL4-VP16 luciferase reporter, at 3.98 µM, stronger effect = higher value. (Counterscreens check selectivity or assay interference.)
Test [3] deals with Receptor-interacting serine/threonine-protein kinase 2 (Homo sapiens) (UniProt O43353). The test is described as follows: inhibitors of RIPK2 association with NOD2 – fluorescence, CHO cells, BLA complementation, triplicate, confirmation (AID 624370;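 active = mean inhibition across replicates above a set limit taken from the earlier primary screen, cut at about 21% in these data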;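 also: 0% = DMSO-only wells and the high end = clavulanate BLA-blocked wells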). The conditions noted are these: CCF4 FRET, at 4.98 µM, stronger effect = higher value.
Test [4] is described as follows: BLA reporter readout interference – cell-based, CHO-K1 CMV-bla, CCF4 FRET, fluorescence, artefact control for NOD2-RIPK2 interaction inhibitor project, confirmation (AID 624371;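 active = mean inhibition above the low-control mean inhibition plus three low-control SD, cut at about 11% in these data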;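 also: 0% = DMSO only wells and 100% = clavulanate high control wells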). The conditions noted are these: CCF4 FRET ratio, counterscreen, at 4.98 µM, stronger effect = higher value.
Test [5] has as its system transactivating tegument protein VP16 (Human herpesvirus 1). The test can be described thus: compounds suppressing VP16-driven luciferase signal – cell-based, luminescence, single concentration, counter-screen for SRC2 inhibitor project (AID 652007; in the data active = inhibition above about 36%). The note with it: cell-based VP16 transactivation luciferase reporter, at 8.9 µM, stronger effect = higher value.
Test [6] addresses Nuclear receptor coactivator 2 (Homo sapiens) (UniProt Q15596). The test can be described thus: inhibition of GAL4-SRC2 driven luciferase expression – cell-based, luminescence, HEK293, triplicate, confirmation (AID 652008;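 active = mean inhibition above 46.5%, the solvent-only control mean plus 3 SD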;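 also: 0% = DMSO-treated cells and 100% = Gossypol at 36 µM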). The conditions noted are these: HEK293 GAL4-SRC2 luciferase reporter, at 8.9 µM, stronger effect = higher value. In general terms: A reporter such as luciferase makes a cellular process visible.

A short description of test [7]: VP16-driven transactivation reporter suppression – cell-based, luminescence, HEK293, counter-screen for COUP-TFII antagonist project (AID 687007; in the data active = inhibition above about 13%). The note with it: HEK293 Gal4-VP16 luciferase reporter, at 8.5 µM, stronger effect = higher value.
The target of test [8] is COUP transcription factor 2 (Homo sapiens) (UniProt P24468). The test is described as follows: retest of COUP-TFII reporter suppressors – cell-based, luciferase reporter, HEK293, triplicate, confirmation (AID 687008;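 active = mean inhibition over three repeats above a set limit taken from the earlier primary screen, cut at about 38% in these data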;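 also: 100% = cells given the luciferase reporter alone without the COUP-TF2 vector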). The conditions noted are these: HEK293 NGFI-A luciferase reporter, luminescence; at 8.5 µM; stronger effect = higher value.
A short description of test [9]: StAR promoter reporter inhibitors, counter-screen for LRH-1 inverse agonist project, cell-based, luminescence, high throughput (AID 651611; in the data active = inhibition above about 28%). The note with it: StAR promoter luciferase reporter counterscreen, at 3.6 µM, stronger effect = higher value.
Test [10] deals with Nuclear receptor subfamily 5 group A member 2 (Homo sapiens) (UniProt O00482). The test is described as follows: NR5A2 activity suppression in reporter cells – cell-based, luminescence, confirmation (AID 651613; in the data active = inhibition above about 42%;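 also: HEK293T cells co-transfected with LRH-1 and StAR promoter luciferase reporter; 0% = vehicle wells and 100% = parental cells lacking receptor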). The conditions noted are these: cell-based LRH-1 luciferase reporter, inverse agonism; at 3.6 µM; stronger effect = higher value.
Test [11] addresses Steroidogenic factor 1 (Homo sapiens) (UniProt Q13285). The test can be described thus: inverse agonism at SF1 nuclear receptor – cell-based, luminescence, high throughput, counter-screen for LRH-1 inverse agonist project (AID 651614; in the data active = inhibition above about 44%;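 also: cells cotransfected with StAR promoter reporter and SF1 expression vector; 0% = vehicle on cells with receptor and 100% = vehicle on cells lacking receptor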). The note with it: cell-based SF1 luciferase reporter, at 3.6 µM, stronger effect = higher value.
Test [12] can be described thus: compounds suppressing VP16-driven luciferase signal – cell-based, luminescence, high throughput, counter-screen for LRH-1 inverse agonist project (AID 651615; in the data active = inhibition above about 33%). The note with it: Gal4-VP16 luciferase reporter cells, at 3.6 µM, stronger effect = higher value.

Steroidogenic factor 1 (Homo sapiens), sequence (Q13285 whole entry, looked up, the tested form may be a part): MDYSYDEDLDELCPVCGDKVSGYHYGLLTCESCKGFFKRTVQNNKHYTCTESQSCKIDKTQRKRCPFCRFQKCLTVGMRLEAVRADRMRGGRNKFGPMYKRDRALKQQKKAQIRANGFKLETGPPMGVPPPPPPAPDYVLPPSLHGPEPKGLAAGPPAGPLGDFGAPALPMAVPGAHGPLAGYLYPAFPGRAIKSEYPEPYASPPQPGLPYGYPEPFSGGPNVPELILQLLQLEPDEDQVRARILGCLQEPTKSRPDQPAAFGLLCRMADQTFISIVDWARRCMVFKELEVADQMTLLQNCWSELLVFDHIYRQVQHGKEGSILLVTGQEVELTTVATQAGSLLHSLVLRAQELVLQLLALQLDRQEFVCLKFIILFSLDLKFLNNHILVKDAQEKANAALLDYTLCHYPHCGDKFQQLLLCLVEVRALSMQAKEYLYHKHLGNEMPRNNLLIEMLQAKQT
Photoreceptor-specific nuclear receptor (Homo sapiens), sequence (Q9Y5X4 whole entry, looked up): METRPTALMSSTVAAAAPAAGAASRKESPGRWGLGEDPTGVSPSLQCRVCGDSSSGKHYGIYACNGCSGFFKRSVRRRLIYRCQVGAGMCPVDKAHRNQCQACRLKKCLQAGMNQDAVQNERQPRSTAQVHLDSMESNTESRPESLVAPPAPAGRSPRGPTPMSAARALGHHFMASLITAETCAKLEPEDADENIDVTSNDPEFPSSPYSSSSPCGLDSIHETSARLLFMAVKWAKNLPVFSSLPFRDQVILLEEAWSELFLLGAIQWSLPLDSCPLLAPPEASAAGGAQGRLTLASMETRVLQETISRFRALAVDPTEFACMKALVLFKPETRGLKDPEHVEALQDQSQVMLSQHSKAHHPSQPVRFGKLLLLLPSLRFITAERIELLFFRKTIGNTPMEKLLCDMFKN
Nuclear receptor subfamily 5 group A member 2 (Homo sapiens), sequence (O00482 whole entry, looked up): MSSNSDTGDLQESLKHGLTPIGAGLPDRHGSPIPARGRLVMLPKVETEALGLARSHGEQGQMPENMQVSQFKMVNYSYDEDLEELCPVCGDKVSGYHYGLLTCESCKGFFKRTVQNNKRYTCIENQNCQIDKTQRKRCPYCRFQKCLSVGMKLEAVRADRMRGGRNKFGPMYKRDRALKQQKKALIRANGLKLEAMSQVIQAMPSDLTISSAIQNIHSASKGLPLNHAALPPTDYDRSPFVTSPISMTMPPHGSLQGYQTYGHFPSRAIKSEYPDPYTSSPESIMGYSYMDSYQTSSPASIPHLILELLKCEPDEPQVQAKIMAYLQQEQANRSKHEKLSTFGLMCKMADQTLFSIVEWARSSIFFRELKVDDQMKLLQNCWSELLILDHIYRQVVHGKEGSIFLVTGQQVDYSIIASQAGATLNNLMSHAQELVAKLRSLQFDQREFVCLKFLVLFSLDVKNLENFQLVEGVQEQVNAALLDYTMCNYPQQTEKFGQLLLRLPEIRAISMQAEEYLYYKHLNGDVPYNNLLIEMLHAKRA
COUP transcription factor 2 (Homo sapiens), sequence (P24468 whole entry, looked up): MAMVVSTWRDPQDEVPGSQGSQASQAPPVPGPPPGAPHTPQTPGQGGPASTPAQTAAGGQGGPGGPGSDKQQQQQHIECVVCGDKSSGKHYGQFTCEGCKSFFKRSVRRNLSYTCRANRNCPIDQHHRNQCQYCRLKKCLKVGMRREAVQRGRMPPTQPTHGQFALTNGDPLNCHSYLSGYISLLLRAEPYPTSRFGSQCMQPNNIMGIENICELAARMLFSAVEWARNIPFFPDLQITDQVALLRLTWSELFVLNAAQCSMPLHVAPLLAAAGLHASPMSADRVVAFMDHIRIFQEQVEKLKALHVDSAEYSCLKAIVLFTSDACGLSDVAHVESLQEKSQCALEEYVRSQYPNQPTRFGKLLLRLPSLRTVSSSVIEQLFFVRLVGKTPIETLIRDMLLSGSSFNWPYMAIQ
Nuclear receptor coactivator 2 (Homo sapiens), sequence (Q15596 whole entry, looked up, the tested form may be a part): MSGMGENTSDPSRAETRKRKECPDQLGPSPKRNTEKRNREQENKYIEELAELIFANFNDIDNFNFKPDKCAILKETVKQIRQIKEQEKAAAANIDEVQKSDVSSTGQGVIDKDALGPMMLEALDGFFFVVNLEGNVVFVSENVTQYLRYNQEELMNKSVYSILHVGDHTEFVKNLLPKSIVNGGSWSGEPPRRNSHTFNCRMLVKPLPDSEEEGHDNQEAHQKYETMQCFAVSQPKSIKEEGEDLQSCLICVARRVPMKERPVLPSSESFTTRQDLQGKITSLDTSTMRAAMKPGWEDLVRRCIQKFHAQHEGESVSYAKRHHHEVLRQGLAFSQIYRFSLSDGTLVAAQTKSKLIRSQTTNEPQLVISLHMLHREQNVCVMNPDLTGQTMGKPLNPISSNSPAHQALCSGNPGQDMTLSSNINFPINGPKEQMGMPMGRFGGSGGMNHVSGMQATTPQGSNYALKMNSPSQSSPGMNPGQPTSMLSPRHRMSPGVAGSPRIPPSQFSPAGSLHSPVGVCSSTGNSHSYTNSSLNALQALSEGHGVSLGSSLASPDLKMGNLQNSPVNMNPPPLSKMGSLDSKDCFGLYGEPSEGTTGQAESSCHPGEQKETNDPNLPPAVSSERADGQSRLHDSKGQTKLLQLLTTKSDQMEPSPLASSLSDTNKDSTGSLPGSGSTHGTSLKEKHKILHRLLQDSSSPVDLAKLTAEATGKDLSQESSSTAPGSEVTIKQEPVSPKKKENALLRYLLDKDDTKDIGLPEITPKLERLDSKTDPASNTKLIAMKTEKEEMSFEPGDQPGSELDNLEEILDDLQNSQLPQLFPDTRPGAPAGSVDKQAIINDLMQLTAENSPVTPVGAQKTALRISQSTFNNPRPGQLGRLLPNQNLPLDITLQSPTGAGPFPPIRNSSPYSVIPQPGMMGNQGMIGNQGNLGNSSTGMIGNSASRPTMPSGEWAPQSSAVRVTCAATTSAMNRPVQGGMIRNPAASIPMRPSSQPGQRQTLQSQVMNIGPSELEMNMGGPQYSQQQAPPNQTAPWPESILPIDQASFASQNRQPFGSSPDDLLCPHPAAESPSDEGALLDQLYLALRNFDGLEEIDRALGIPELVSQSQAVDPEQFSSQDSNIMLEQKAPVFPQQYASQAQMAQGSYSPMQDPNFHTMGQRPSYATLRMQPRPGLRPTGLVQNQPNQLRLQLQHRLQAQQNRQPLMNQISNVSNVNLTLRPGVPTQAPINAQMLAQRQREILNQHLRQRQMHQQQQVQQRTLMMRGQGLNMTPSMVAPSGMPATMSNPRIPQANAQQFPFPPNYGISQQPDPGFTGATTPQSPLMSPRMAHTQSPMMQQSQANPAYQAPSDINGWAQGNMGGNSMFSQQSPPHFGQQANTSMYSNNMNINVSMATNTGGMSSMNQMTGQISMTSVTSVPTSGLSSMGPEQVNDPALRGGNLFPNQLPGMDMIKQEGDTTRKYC
Receptor-interacting serine/threonine-protein kinase 2 (Homo sapiens), sequence (O43353 whole entry, looked up): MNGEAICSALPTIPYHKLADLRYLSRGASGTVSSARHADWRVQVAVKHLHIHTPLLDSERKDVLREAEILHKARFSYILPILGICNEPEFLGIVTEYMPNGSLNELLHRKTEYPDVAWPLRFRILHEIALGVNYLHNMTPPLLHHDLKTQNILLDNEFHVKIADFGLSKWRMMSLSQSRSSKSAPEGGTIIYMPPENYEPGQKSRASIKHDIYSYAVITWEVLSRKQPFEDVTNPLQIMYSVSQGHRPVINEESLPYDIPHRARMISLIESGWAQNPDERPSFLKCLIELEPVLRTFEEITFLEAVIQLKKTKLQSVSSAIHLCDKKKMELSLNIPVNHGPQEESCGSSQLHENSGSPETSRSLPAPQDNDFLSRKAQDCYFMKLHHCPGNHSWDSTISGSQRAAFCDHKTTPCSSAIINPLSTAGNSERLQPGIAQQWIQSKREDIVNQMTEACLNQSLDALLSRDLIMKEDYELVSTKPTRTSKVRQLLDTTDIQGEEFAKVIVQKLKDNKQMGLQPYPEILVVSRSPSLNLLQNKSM

What is called inhibition is the drop in the measured response relative to a control, in per cent. Take `OC(c1ccc(Cl)cc1)c1ncc(-c2ccc(Cl)cc2)[nH]1` (centres undefined): the inhibition in [1] was 79.4% (active); in test [2], 58.9%.

On to `Oc1ccc(Br)cc1/C=N/Nc1ccccn1`, for which the inhibition in test [1] is 99.3% (active); in test [2], 61%.

On to `COC(=O)c1ccc(NC(=O)c2ccccc2NS(=O)(=O)c2ccccc2)cc1`, for which the inhibition in [1] is 77.4% (active); in test [2], 57.7%.

Take `CNC(=O)c1sc(Nc2ccc(OCc3ccccc3)cc2)nc1C`: the inhibition was 37.7% in [1] and 30% in test [2].

`COc1ccc(C(C[N+](=O)[O-])n2nc(C)cc2C)cc1` (centres undefined): the inhibition is 40.9% (active) in test [3] and -5.9% in [4].

With `COc1ccc(S(=O)(=O)NCCCCOc2ccc(Cl)cc2)cc1`, the values for the inhibition in [1] and in [2] were 97.5% (active) and 86.5% (active), respectively.

For the compound `Cc1ccc(CS(=O)(=O)c2ncc(Cl)c(C(=O)Nc3nnc(C)s3)n2)cc1`, the inhibition in test [1] is 30.6%; in test [2], -7.39%; in test [5], 27.1%; in [6], 55% (active).

`O=C(CCC(=O)N1CCN(S(=O)(=O)c2ccc(Cl)cc2)CC1)NCc1cccc(C(F)(F)F)c1`: the inhibition in test [1] was 93.6% (active); in test [2], 81.6% (active); in test [7] it was 7.21%; in [8] it was 53.4% (active).

On to `Cn1nccc1C(=O)NC1CCCc2c1cnn2-c1ccccc1F` (centres undefined), for which the inhibition in [1] was 93.7% (active); in test [2], 86.2% (active); in [7], 1.97%; in test [8] it was 66.8% (active).

As to `COc1ccc(CNc2ncnc3ccccc23)cc1`, the inhibition in test [1] is 82.4% (active); in test [2], 75.7% (active); in [9], 11.2%; in test [10], 63.6% (active); in test [11] it was 55.6% (active); in test [12], 62.8% (active). Further, the results for the inhibition in [7] and in [8] were 0.55% and 47.6% (active), respectively.

For the compound `CSc1nsc(SC)c1NC(=O)OC1CCCCC1`, the inhibition in [1] is -5.88%; in [2], -17.6%.

Regarding `CCC(C)C(N=C1NS(=O)(=O)c2ccccc21)C(=O)N1CCC(C)CC1` (centres undefined), the inhibition in test [1] is 41%; in [2], -4.13%.

For the compound `COc1ccc(C(=O)NC2CCCc3c2cnn3-c2cccc(C)c2C)c(OC)n1` (centres undefined), the inhibition in test [1] was 89.6% (active); in test [2], 74.1% (active); in test [5] it was -6.55%; in test [6], 19.8%.

On to `O=[N+]([O-])c1ccc(NS(=O)(=O)c2ccccc2)c(Cl)c1`, for which the inhibition in [1] was 77.9% (active); in test [2], 43.9%.

For `COc1ccc(CNS(=O)(=O)c2ccc(-c3cnc(C4CC4)o3)cc2)cc1`, the inhibition in test [1] is 48.2%; in test [2], 55.8%.

As to `Cc1cccc(NC(=O)c2ccc(COc3ccccc3[N+](=O)[O-])o2)n1`, the inhibition in [1] was 10%; in [2] it was 26.1%.

With `N#Cc1c(-c2ccccc2)nc(SCc2cccc(C(F)(F)F)c2)[nH]c1=O`, the inhibition in test [1] was 43.6%; in [2] it was 30.9%.

As to `CCOC(=O)N1CCN(C(=O)C2CCN(c3ncnc4c3sc3cccc(F)c34)CC2)CC1`, the inhibition is 92% (active) in [1], 70.3% in test [2], -7.67% in test [7] and 27.1% in test [8].

Turning to `COc1ccc(-n2c(C)cc(C(=O)CSc3nnc(-c4cccs4)o3)c2C)cc1`, the inhibition is 61.9% in [1]; 66.9% in test [2]; 20% in test [5]; 33.9% in [6]; 0.72% in test [7]; 34.1% in test [8].

Take `COc1ccccc1CNc1nc(Nc2ccccc2Cl)c2sccc2n1`: the inhibition was 93.1% (active) in test [1], 86.4% (active) in test [2], -3.83% in test [7] and 29.8% in test [8].

`Cc1ccc(S(=O)(=O)N2[C@@H](c3ccc(Br)cc3)C(C(=O)O)=C[C@H]2CC2CCCC2)cc1`: the inhibition is 26.2% in test [1] and 26.5% in test [2].

For `COc1ccccc1-n1nnnc1S(=O)(=O)Cc1ccc(Cl)cc1`, the inhibition was 10.2% in test [1]; 19% in [2]; 41.7% (active) in [9]; 51.6% (active) in test [10]; 40.4% in test [11]; 34.2% (active) in [12].

In the case of `CCOC(=O)CC1(NC(=O)c2cc(COc3cncc(Cl)c3)on2)CCCCC1`, the inhibition was 20.2% in [1] and 44.2% in test [2].

On to `CCc1cc2c(NC3CCCC3)ncnc2s1`, for which the inhibition in test [1] was 88.5% (active); in test [2] it was 64%; in test [7] it was 5.31%; in test [8], 29.9%.

For `CN(C(=O)CN1CCN(c2cc(-c3ccc(OCc4ccccc4)cc3)ncn2)CC1)c1ccccc1`, the inhibition was 51.3% in [1]; 52.7% in test [2]; 14.7% in [9]; 46.5% (active) in test [10]; 46.4% (active) in test [11]; 25.7% in test [12]. Moreover, the inhibition in test [7] was 1.06%; in test [8], 31.7%.

For the compound `Cc1cc2nc(-c3ccc(Cl)cc3)c(Cc3cccc(F)c3)n2c(C)c1Br`, the figures for the inhibition in test [1] and in test [2] were 36.1% and -25.9%, respectively.

For `CCn1c(CNC(=O)c2cc(OC)c(OC)c(OC)c2)cc2cc(C)ccc21`, the inhibition is 85.2% (active) in [1], 71% (active) in test [2], 4.19% in test [7] and 15.9% in test [8].

Consider `Cc1nc(-c2ccc(F)cc2)c(CC(=O)Nc2cc(S(=O)(=O)N3CCCCC3)ccc2C)s1`, for which the inhibition was 56.8% in test [1] and -7.22% in [2].

For `Clc1ccc(-n2nnnc2-c2cnc(-c3ccccn3)nc2-c2cccs2)cc1`, the inhibition in test [1] is 24.1%; in test [2] it was -8.49%.
